# Records with an inconclusive call do not appear. Activity calls are given as the source filed them. Unless noted, no rule for the calls is given here.
# Tests used:
# [1] = chitosan synthesis blockers in C. neoformans – flow cytometry, Cibacron Brilliant Red staining (AID 1347148); settings: Cryptococcus neoformans chitosan, stronger effect = lower value; at 10 µM unless noted;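 also: compound exposure lasted three days at 37 degrees C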
# [2] = target: ATP-dependent translocase ABCB1 (Homo sapiens) (UniProt P08183); experiment: P-glycoprotein substrate transport blockade – cell-based (AID 377; in the data active = fluorescence slope change above about 50%); settings: MDR1-expressing cells, fluorescent substrate accumulation slope; stronger effect = higher value; concentration not given here
# [3] = rescue of PC12 cells from polyQ htt toxicity – LDH release (AID 1610); settings: PC12 mutant huntingtin toxicity, final LDH at 4 uM, stronger effect = lower value
# ATP-dependent translocase ABCB1 (Homo sapiens), sequence (P08183 whole entry, looked up): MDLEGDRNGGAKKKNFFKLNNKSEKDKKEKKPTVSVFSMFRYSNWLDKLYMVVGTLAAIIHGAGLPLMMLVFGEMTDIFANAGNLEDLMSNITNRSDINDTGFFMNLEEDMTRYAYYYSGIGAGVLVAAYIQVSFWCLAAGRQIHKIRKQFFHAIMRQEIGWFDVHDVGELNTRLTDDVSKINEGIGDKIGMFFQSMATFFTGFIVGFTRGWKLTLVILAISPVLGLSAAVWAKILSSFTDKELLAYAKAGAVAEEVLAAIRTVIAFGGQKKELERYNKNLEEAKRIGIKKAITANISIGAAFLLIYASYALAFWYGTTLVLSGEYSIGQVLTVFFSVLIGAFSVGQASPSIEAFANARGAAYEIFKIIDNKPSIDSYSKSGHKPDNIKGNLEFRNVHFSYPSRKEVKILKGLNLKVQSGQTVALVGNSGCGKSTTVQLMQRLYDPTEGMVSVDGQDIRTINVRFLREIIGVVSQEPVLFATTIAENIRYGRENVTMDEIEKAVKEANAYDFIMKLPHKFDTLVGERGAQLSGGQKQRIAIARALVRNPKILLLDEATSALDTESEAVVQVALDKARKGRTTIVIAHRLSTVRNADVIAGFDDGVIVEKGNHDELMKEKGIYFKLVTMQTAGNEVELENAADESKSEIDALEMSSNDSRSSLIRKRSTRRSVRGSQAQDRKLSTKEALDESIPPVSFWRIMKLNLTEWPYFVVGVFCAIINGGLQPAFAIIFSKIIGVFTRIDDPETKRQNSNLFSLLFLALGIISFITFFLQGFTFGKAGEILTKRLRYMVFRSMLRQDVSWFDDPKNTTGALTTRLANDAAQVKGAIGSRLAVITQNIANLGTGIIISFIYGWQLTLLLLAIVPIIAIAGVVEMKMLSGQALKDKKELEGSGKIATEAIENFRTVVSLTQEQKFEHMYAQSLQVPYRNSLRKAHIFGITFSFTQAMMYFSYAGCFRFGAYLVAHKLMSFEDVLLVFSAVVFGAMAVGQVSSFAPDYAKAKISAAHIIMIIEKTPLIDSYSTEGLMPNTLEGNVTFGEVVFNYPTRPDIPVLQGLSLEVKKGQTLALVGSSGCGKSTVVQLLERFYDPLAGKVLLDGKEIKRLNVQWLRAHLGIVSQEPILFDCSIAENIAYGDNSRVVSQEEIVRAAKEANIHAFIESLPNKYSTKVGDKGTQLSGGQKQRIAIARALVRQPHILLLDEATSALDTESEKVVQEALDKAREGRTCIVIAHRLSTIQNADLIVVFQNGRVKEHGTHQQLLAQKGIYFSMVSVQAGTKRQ
structure (smiles),measurement,setting,value
COC1CC2CCC(C)C(O)(O2)C(=O)C(=O)N2CCCCC2C(=O)OC(C(C)CC2CCC(O)C(OC)C2)CC(=O)C(C)/C=C(\C)C(O)C(OC)C(=O)C(C)CC(C)/C=C/C=C/C=C/1C (stereo unspecified),fold fluorescence,[1],6.13 [at 54.7 µM] (inactive)
COc1cccc2c1C(=O)c1c(O)c3c(c(O)c1C2=O)C[C@@](O)(C(=O)CO)C[C@@H]3OC1C[C@H](N)[C@H](O)[C@H](C)O1 (stereo partly specified),fold fluorescence,[1],5.77 [at 92 µM] (inactive)
c1ccc(C2CN3CCSC3=N2)cc1 (stereo unspecified),fluorescence slope change,[2],29.7% (inactive)
C[C@@H]1CC2C3CCC4=CC(=O)C=C[C@]4(C)[C@@]3(F)[C@@H](O)C[C@]2(C)[C@@]1(O)C(=O)CO (stereo partly specified),fold fluorescence,[1],10.5 [at 127.4 µM] (inactive)
CO[C@@]12[C@@H]3NC3CN1C1=C(C(=O)C(N)=C(C)C1=O)[C@@H]2COC(N)=O (stereo partly specified),normalised LDH release,[3],0.873
same,fold fluorescence,[1],4.49 [at 149.6 µM] (inactive)
O=C(O)c1ccccc1Nc1ccccc1,fold fluorescence,[1],3.75 [at 234.5 µM] (inactive)
CCCCC[C@H](CC(=O)NO)C(=O)N[C@H](C(=O)N1CCC[C@H]1CO)C(C)C,normalised LDH release,[3],1.19
CCC(NC(C)C)C(O)c1ccc(O)c(O)c1 (stereo unspecified),fluorescence slope change,[2],50.8% (active)
O=C(O)Cc1cc(I)c(Oc2ccc(O)c(I)c2)c(I)c1,fluorescence slope change,[2],75.2% (active)
CCC[C@@H]1C[C@@H](C(=O)N[C@@H](C2O[C@H](SC)[C@H](O)[C@@H](O)[C@H]2O)[C@H](C)Cl)N(C)C1 (stereo partly specified),fluorescence slope change,[2],138% (active)

# From PubChem BioAssay
